Laboratory results published in PubChem BioAssay AID624330 (Southern Research Specialized Biocontainment Screening …, 2012).
Among all 340,000 compounds or so, about 2,100 (0.62%) were called active.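 The calls were made as follows: active = first-screen hits whose inhibition reached a set limit at any dose in the follow-up dose series; inconclusive = inhibition above the set first-screen limit but never retested; inactive = the rest.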 A selection follows. Entries with a potency or affinity are not part of this list.

These molecules were tested against Rac GTPase-activating protein 1 (Homo sapiens) (UniProt Q9H0H5) (assay: blockers of MgcRacGAP-driven Rac1 GTP hydrolysis – biochemical, ADP Hunter fluorescence, primary and confirmatory, confirmation (AID 624330;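 also: fluorescence reports GDP produced by GAP-driven GTP hydrolysis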)). Conditions: MgcRacGAP-stimulated Rac1 GTP hydrolysis, at 30 µM, stronger effect = higher value, GST-tagged Rac1 F28L mutant substrate.
Sequence of Rac GTPase-activating protein 1 (Homo sapiens) (Q9H0H5 whole entry, looked up): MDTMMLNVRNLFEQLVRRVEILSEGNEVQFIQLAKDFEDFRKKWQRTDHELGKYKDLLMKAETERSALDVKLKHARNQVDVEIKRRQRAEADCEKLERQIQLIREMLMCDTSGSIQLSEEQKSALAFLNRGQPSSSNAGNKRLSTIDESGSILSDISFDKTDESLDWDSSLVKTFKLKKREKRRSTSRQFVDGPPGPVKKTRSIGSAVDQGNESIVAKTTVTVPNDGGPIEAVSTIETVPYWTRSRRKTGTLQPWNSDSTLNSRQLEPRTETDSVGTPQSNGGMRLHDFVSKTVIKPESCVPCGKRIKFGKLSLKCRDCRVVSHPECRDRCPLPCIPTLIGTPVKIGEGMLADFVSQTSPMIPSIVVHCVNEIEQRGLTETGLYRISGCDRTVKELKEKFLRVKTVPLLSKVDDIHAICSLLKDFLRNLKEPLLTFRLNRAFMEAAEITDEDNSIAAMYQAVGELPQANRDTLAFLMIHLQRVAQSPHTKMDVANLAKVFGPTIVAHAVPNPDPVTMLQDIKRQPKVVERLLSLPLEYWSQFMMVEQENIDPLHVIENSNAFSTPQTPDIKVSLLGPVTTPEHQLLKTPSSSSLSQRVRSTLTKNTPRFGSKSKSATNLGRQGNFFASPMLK

inhibition, inactive:
CNC(=S)N1CCc2sccc2C1C (centres undefined) 9.43%
N#Cc1c2ccc(OCC(=O)NCc3ccco3)cc2n2ccccc12 8.65%
CCOC(=O)Cc1csc(NC(=O)/C=C/c2ccco2)n1 7.86%
CN(C)c1nc2ccccc2c(N)c1-c1ccccc1 31%
Nc1c2ccccc2nc2ccccc12 12.6%
CC1(C)CC(NC(=O)C2CCC(=O)N(Cc3ccccc3F)C2)CC(C)(C)C1 (centres undefined) 6.51%
Cc1cc(C)c(S(=O)(=O)NC(C)C)c(C)c1-n1cnnn1 4.49%
Cc1cc(C)c(S(N)(=O)=O)c(C)c1-n1cnnn1 1.87%
COc1ccc(-c2nn(-c3ccccc3)cc2/C=N/NC(=S)NC(C)C)cc1OC 7.12%
CCOC(=O)C1CCN(C(=O)c2cc(S(=O)(=O)N3CCCCC3)ccc2C)CC1 -9.49%
CC(C)c1nc(SCC(=O)Nc2ccc(N3CCOCC3)cc2)c2ccccc2n1 9.39%
CN(C)c1ccc(NC(=O)CSc2nc(C3CC3)nc3ccccc23)cc1 -1.11%
COCCn1c(SCC(=O)c2ccc3c(c2)OCCO3)nnc1-c1ccco1 8.82%
O=C1NC(=O)N(c2ccccc2)C1=O 10%
O=C(O)COc1ccccc1/C=N/NC(=O)Cc1ccccc1 9.01%
CC(C)Cc1nc2sc3c(c2c(=O)n1N)CC(C)(C)OC3 -0.31%
Oc1ccc(C[C@H]2CNC(=S)N2CC2CCCN2C[C@H](Cc2ccc(O)cc2)N2C[C@H](Cc3ccccc3)N(CCc3ccccc3)C2=S)cc1 (some centres undefined) 10.5%
Cc1cc2c(cc1S(=O)(=O)N1CC(C)CC(C)C1)OCC(=O)N2 (centres undefined) 1.63%
COc1cc(/C=C/C(=O)OCC(=O)Nc2c(C)n(C)n(-c3ccccc3)c2=O)ccc1OCC#N 3.82%
COc1cccc(/C=C/C(=O)OC(C)C(=O)Nc2c(C)n(C)n(-c3ccccc3)c2=O)c1 (centres undefined) 1.46%
COc1cc(/C=C/C(=O)OCC(=O)Nc2c(C)n(C)n(-c3ccccc3)c2=O)cc(OC)c1OC -6.63%
Cc1c(NC(=O)C(C)OC(=O)/C=C/c2ccccc2)c(=O)n(-c2ccccc2)n1C (centres undefined) 2.8%
CCCCCCn1c(CN2CCN(C)CC2)nc2c1c(=O)n(C)c(=O)n2C 0.38%
CCOC(=O)Cc1csc(NC(=O)CSc2nc(N)c3c(C)c(C)sc3n2)n1 -6.82%
O=C(CSc1nc2ccccc2o1)NCC1CCCO1 (centres undefined) 5.06%
CCC(c1nnnn1Cc1ccc(OC)cc1)N1CCN(c2ccc(OC)cc2)CC1 (centres undefined) 24.3%
Cc1cc2oc(=O)cc(CSc3nc(N)cc(N)n3)c2cc1C(C)C 11.9%
N#Cc1ccc(N[C@@H]2CCN3C(=O)c4ccccc4[C@@H]3C[C@H]2O)cc1 4.35%
O=C1c2ccccc2[C@@H]2C[C@@H](O)[C@H](Nc3ccccc3)CCN12 8.38%
CCC1CCCCN1Cc1ccc(OC)c(C)c1 (centres undefined) 14.3%
Cc1ccc(S(=O)(=O)NCCS(=O)(=O)N2CCN(c3ccccc3)CC2)cc1 -3.13%
CC(C)(c1ccc(O)c([N+](=O)[O-])c1)c1ccc(O)c([N+](=O)[O-])c1 5%
N=C(N)SCc1ccc(O)c([N+](=O)[O-])c1 14.6%
CN(CC(=O)Nc1ccc2c(c1)CCC2)CC(=O)Nc1ccccc1Br 3.47%
Nc1ccc2c(c1)Cc1cc(Cl)c(Cl)cc1-2 31.7%
CC(=O)Nc1c(Cl)cc2c(c1Cl)Cc1cc(N)ccc1-2 2.49%
O=[N+]([O-])c1cc2c(cc1Br)-c1ccccc1C2 3.13%
Nc1ccc2c(c1)Cc1c(F)cccc1-2 19.7%
CC(=O)Nc1cc2c(cc1Cl)-c1ccccc1C2 0.41%
COc1cc2c(cc1[N+](=O)[O-])-c1ccccc1C2 -0.68%
COc1cc(N)ccc1-c1cc2ccccc2oc1=O 3.42%
Nc1ccc2c(c1)CCC2=O 1.82%
O=C(CCc1nc2ccccc2s1)NCc1ccccc1F 3.81%
CCSC1=N/C(=C\c2ccccc2)C(=O)N1 7.65%
C/C(=N/NC(=O)C1CC1(c1ccccc1)c1ccccc1)c1ccco1 (centres undefined) 10.7%
COc1cc2cc(CN(Cc3cccnc3)C(=O)Nc3ccccc3)c(=O)[nH]c2cc1OC 13.6%
CCCCn1c(N)c(N(CCOC)C(=O)CCN2C(=O)C3CC=CCC3C2=O)c(=O)[nH]c1=O (centres undefined) 9.87%
O=C(NCC(=O)N1CCCCCCC1)c1ccc(Cl)c(Cl)c1 16.3%
Nc1c(Cl)cc2c(c1Br)Cc1ccccc1-2 13.1%
CC(=O)Nc1ccc2c(c1Br)Cc1ccccc1-2 2.11%
Cc1ccc(NC(=O)CN2CCN(Cc3ccccc3)CC2)cc1F 6.45%
O=C(CN1CCN(C(c2ccccc2)c2ccccc2)CC1)NCc1ccccc1 4.24%
O=C(CN1CCCCCC1)NC(c1ccccc1)c1ccccc1 25.4%
CC1Cc2ccccc2N1CC(=O)NC(c1ccccc1)c1ccccc1 (centres undefined) -0.83%
O=C(CN1CCN(Cc2ccccc2)CC1)Nc1ccc(Cl)cc1 10.4%
COCCNC(=O)CN1CCN(C(c2ccccc2)c2ccccc2)CC1 25.6%
O=C(CN1CCCC1)NC(c1ccccc1)c1ccccc1 23.8%
CC1CN(CC(=O)NC(C)c2ccccc2)CC(C)O1 (centres undefined) 10.1%
CCN1CCN(C(=O)c2ccccc2Nc2ccc(SC(F)F)cc2)CC1 9.86%
CCCCCC(=O)Nc1cccc(S(=O)(=O)NC2=NCCC2)c1 6%
O=C(NCc1ccccn1)c1ccc(NS(=O)(=O)c2cccc(Cl)c2)cc1 2.91%
CC1CN(Cc2nc3c(c(=O)n(C)c(=O)n3C)n2CC(O)CO)CC(C)O1 (centres undefined) 1.13%
CC(NC(=O)C(C)N1CCN(Cc2ccccc2)CC1)c1ccccc1 (centres undefined) 4.7%
CC(NC(=O)C(C)N1CCN(Cc2ccccc2)CC1)c1ccc(F)cc1 (centres undefined) 4.63%
CCn1c(SCC(=O)Nc2cccc(F)c2)nc2c(c1=O)SC(C)C2 (centres undefined) 3.97%
Cc1ccc(-n2ccnc(SCC(=O)NC3CCCCC3)c2=O)cc1F 7.99%
Cc1ccc(O)c(NC(=O)c2cc(-c3cccs3)on2)c1 5.43%
O=C(Nc1cccc(Cl)c1)c1nc[nH]c1C(=O)NCCN(CCNC(=O)c1[nH]cnc1C(=O)Nc1cccc(Cl)c1)CCNC(=O)c1[nH]cnc1C(=O)Nc1cccc(Cl)c1 10.4%
O=C(c1cc(C2CC2)nn1-c1ccccc1)N1CCN(S(=O)(=O)c2ccc(F)cc2)CC1 4.93%
COc1ccc2[nH]cc(CCNC(C)=O)c2c1 -0.52%
COc1cc2c(CCNC(C)=O)c[nH]c2cc1Cl 7.18%
O=C(C1CCN(C2CCN(Cc3ccc4c(c3)CCO4)CC2)CC1)N1CCOCC1 3.51%
COc1ccc(CCNC(=O)C2CCN(S(=O)(=O)c3ccc(C)cc3)CC2)cc1OC -4.11%
COc1cccc(N(CC(=O)NC2CCCCC2)C(=O)Cn2nnc(-c3ccc(C)o3)n2)c1 -3.15%
Cc1ccsc1/C=N/NC(=O)c1cccc(S(=O)(=O)Nc2ccccc2Cl)c1 13.6%
CC(Cn1cncn1)C(=O)N1CCN(S(=O)(=O)c2ccccc2)CC1 (centres undefined) 5.09%
Cc1csc(=O)n1CC(=O)OC(C)C(=O)Nc1cccc(Cl)c1 (centres undefined) 5.89%
CC(OC(=O)c1cccc(N2C(=O)c3ccccc3C2=O)c1)C(=O)Nc1ccc(N(C)C)cc1 (centres undefined) 5.16%
Cc1csc(=O)n1CC(=O)OC(C)C(=O)Nc1ccc(F)c(F)c1F (centres undefined) 7.87%
CC(=O)Nc1ccc(NC(=O)C(C)OC(=O)CCN=C2NS(=O)(=O)c3ccccc32)cc1 (centres undefined) 7.31%
Cc1ccc(-n2c(Cc3cccn3C)nnc2SCC(=O)N2CCc3ccccc32)cc1 19%
COc1cc(OC)c(OC)cc1CN1CCN(c2ccc(F)cc2)CC1 10.3%
CSc1ccc(/C=N/N2CCN(Cc3ccccc3Cl)CC2)cc1 0.33%
CSc1ccc(CN2CCCCCC2)cc1 18.5%
CCN(Cc1ccccc1)C(=O)C1CCN(Cc2ccc(SC)cc2)CC1 23.2%
COc1cc(OC)c(OC)cc1CN1CCN(Cc2cccn2C)CC1 31.5%
COc1cc(OC)c(OC)cc1CN1CCN(c2ccccc2OC)CC1 19.5%
COc1ccccc1CN1CCCCCC1 24.6%
CCN(Cc1ccccc1)C1CCN(Cc2ccccc2)CC1 -17.1%
Cc1noc(C)c1COC(=O)c1ccccc1Sc1ccccc1C#N 3.85%
CCOc1ccc(CCN2C(=S)N([C@@H](CC(C)C)CN3CCCC3CN3C(=S)NC[C@@H]3Cc3ccc(O)cc3)C[C@@H]2Cc2ccc(O)cc2)cc1 (some centres undefined) 10.2%
O=C(OC(C(=O)NCc1ccccc1)c1ccccc1)c1ccco1 (centres undefined) 5.58%
Cc1cccn2cc(CNS(=O)(=O)c3cccc(F)c3)nc12 7.85%
O=C(CCc1nc2ccccc2[nH]1)N1CCN(C(=O)c2ccco2)CC1 -2.14%
